Hit rate of the full screen: of about 13,000 compounds, about 3,200 (25%) showed an effect of 50% or more. This is one part of the list.

The test system of this experiment is P. falciparum stage V gametocytes. On the set-up: BacTiter-Glo ATP luminescence viability of purified stage V gametocytes in 384-well plates, per cent inhibition versus DMSO. The conditions noted are these: 48 h, 5 µM; inhibitor.
By % Inhibition is commonly meant the drop in the measured response relative to a control, in per cent. `Cc1cnc(C(=O)Nc2cccc(-c3csc(-c4nc5ccccc5[nH]4)c3)c2)cn1` [TCMDC-132401]: the “% Inhibition” value came to -83.32%. Regarding `CN1CC=C(c2c[nH]c3ccc(Br)cc23)CC1` [TCMDC-139098], the “% Inhibition” value is -11.28%. `CN(C)CCOc1ccc(NC(=O)Nc2ccnc3c(Br)cccc23)cc1Cl` [TCMDC-140325]: the “% Inhibition” value is 18.67%. As for `Cc1cc(OCC(=O)Nc2ccc(-c3nc4ccccc4[nH]3)cc2)cc(C)c1Cl` [TCMDC-125674], the figure is -10.97%; as for `Oc1c(C(Nc2nc3ccccc3s2)c2ccc(OC(F)F)cc2)ccc2cccnc12` (stereo not drawn) [TCMDC-124379], 115.4%. The figure for `CCN1CCC(N(Cc2ccc(-c3ccc(C(F)(F)F)cc3)cc2)C(=O)Cn2c(SCc3ccc(F)cc3)nc(=O)c3c2CCC3)CC1` [TCMDC-140976] is 69.1%. Turning to `O=C(Cc1ccc(NC(=O)c2ccc(O)c(-c3ccc(Cl)c(Cl)c3)c2)cc1)NCCc1ccc(Cl)c(Cl)c1` [TCMDC-140873], the “% Inhibition” value was 3.533%. As for `COc1ccc(CNCc2ccccc2)cc1-c1ccc(S(=O)(=O)NCCN2CCCC2)c(C)c1` [TCMDC-132272], the “% Inhibition” value was determined as 107.1%. The figure for `COc1ccc2nccc(N3CCC(NCCNCc4ccc5c(n4)NC(=O)CS5)C3)c2n1` (stereo not drawn) [TCMDC-134649] is 67.81%; for `Oc1cccc(Nc2ccnc3cc(-c4nccs4)ccc23)c1` [TCMDC-138297] it is -47.13%.

Consider `CN(/N=C/C=C/c1ccc(Cl)cc1)c1nc(NCCc2ccc(O)cc2)nc(N2CCNCC2)n1` [TCMDC-138546], for which the “% Inhibition” value is 80.85%. As for `O=C(/C=C/c1ccc(Cl)c(Cl)c1)N1CCC(CN2CCC(Cc3cc4ccccc4[nH]3)CC2)CC1` [TCMDC-140231], the figure is 13.2%. As for `CN1CCN(Cc2cccc(-c3ccc4c(Nc5cc(O)c(Cl)cc5F)ccnc4c3)c2)CC1` [TCMDC-138430], the figure is 33.23%. The figure for `O=C(c1cccc(-c2ccc(-c3nc4cc(F)ccc4[nH]3)s2)c1)N1CCCCC1CN1CCC(O)C1` (stereo not drawn) [TCMDC-132343] is -28.04%.

For the compound `CC(C)COc1cc(C(=O)Nc2cnc3ccccc3c2)ccc1[N+](=O)[O-]` [TCMDC-139142], the “% Inhibition” value was 13.84%. Turning to `N#Cc1cccc(/C=C/C(=O)NC2CCC(CCN3CCc4ccc(-c5cnccn5)cc4CC3)CC2)c1` (stereo not drawn) [TCMDC-140238], the “% Inhibition” value worked out at -55.93%. As for `CC(CN(C)C)C(=O)Nc1cccc(-c2ccc(-c3nc4ccc(C(F)(F)F)cc4[nH]3)cc2)c1` (stereo not drawn) [TCMDC-137112], the “% Inhibition” value came out at -57.5%. `CC(CN(C)C)C(=O)Nc1cccc(-c2ccc(-c3nc4ccc(F)cc4[nH]3)cc2)c1` (stereo not drawn) [TCMDC-137106]: the “% Inhibition” value is on record as -31.14%. For `CC(C)(C)CCN1CCC(NC(=O)c2ccc(-c3cccc(C(F)(F)F)c3)s2)CC1` [TCMDC-134322], the “% Inhibition” value was -68.21%. The figure for `CC(C)CNCc1cccc(-c2ccccc2CNC2CCN(Cc3ccccc3)CC2)c1` [TCMDC-140469] is 76.18%. The figure for `O=C(Cc1ccc(F)cc1)NC1CCN(c2ccnc3cc(Cl)ccc23)C1` (stereo not drawn) [TCMDC-133668] is 7.133%. The figure for `COCCN1CCC(N(CC2(O)CCN(c3ccc(C(F)(F)F)cc3)CC2)C(=O)Cn2c(SCc3cccc(F)c3F)cc(=O)c3ccccc32)CC1` [TCMDC-141629] is 101.7%. Take `c1ccc2[nH]c(-c3ccc(-c4ccc(CN5CCCCC5)cc4)s3)nc2c1` [TCMDC-136768]: the “% Inhibition” value is on record as 35.93%. The figure for `O=c1cc(NCCCCNCc2ccc(Br)c(Br)c2)[nH]c2ccccc12` [TCMDC-139308] is -72.79%. As for `CN(C)CCCNCc1cn(S(=O)(=O)c2ccccc2Cl)c2ccccc12` [TCMDC-136302], the figure is 105.4%; as for `CCOc1cc2c(cc1S(=O)(=O)c1ccc(COc3ccc(C(F)(F)F)cc3)cc1)CCN(C)CC2` [TCMDC-134264], 39.44%. The figure for `CN1CCN(C(C(=O)NCc2cc(Cl)cc(Cl)c2)c2ccc(Nc3cccc(C(F)(F)F)c3)cc2)CC1` (stereo not drawn) [TCMDC-134698] is -89.62%. `O=c1cc(NCCCNC2CCc3ccc(Cl)cc32)[nH]c2ccccc12` (stereo not drawn) [TCMDC-139365]: the “% Inhibition” value was 84.72%. The figure for `COc1ccc2nccc(NC(=O)C3CCC(NCc4cnc(SC)c([N+](=O)[O-])c4)CC3)c2n1` (stereo not drawn) [TCMDC-131238] is 93.77%.

For the compound `NC(N)=Nc1ccc(NC(=O)Nc2ccc(N=C(N)N)cc2)cc1` [TCMDC-137208], the “% Inhibition” value is on record as -16.48%. As for `COc1ccc(CN2CCN(CCOC(c3ccccc3)c3ccccc3)CC2)c(O)c1` [TCMDC-135693], the figure is 26.17%; as for `CC(Nc1nncc(-c2cccc(F)c2)n1)c1ccc(F)cc1` (stereo not drawn) [TCMDC-124683], -23.73%. As for `O=C(/C=C/c1ccc(Cl)c(Cl)c1)NCCCCCN1CCC(NC(=O)Nc2cc(Cl)nc(Cl)c2)CC1` [TCMDC-135889], the figure is -21.96%; as for `COc1cc2c(cc1S(=O)(=O)c1ccc(OCc3ccc(Cl)cc3)cc1)CCN(Cc1ccc(NC(C)=O)s1)CC2` [TCMDC-132326], -7.841%; as for `Cc1ccc(NC(=O)NC2CCN(c3ccnc4cc(Cl)ccc34)CC2)cc1` [TCMDC-133571], -34.41%.

Take `COc1ccc(NC(=O)[C@H](CC(C)C)Nc2cc(C)nc(NCC3CCCCC3)n2)cc1` [TCMDC-134917]: the “% Inhibition” value stood at -43.94%. As for `CCN(CC)CCCN(CCCN(CC)CC)c1cc(C)nc(Nc2ccc(Cl)cc2)n1` [TCMDC-137489], the figure is 39.75%; as for `COc1ccc(NC(=O)/C=C/c2ccc(-c3ccccc3)cc2)cc1N1CCN(C)CC1` [TCMDC-138979], -7.206%. The figure for `COc1cc(C2CCCCC2)c(OC)cc1CC1c2cc(O)c(Cl)cc2CCN1C` (stereo not drawn) [TCMDC-137539] is -5.034%. On to `Cc1ccc(C)c(-n2c(SCC(=O)Nc3ccc(C(N)=O)cc3)nnc2-c2cccc(Cl)c2)c1` [TCMDC-124332], for which the “% Inhibition” value is 36.9%.

For `Cc1ccc(NC(=O)c2ccc(CN3CCCN(CC4CCCCC4)CC3)cc2)cc1` [TCMDC-136397], the “% Inhibition” value worked out at -64.33%. As for `C[C@H](Cc1ccc(Oc2ccc(C[C@@H](C)NC[C@H](O)c3cccc(Cl)c3)cc2)cc1)NC[C@H](O)c1cccc(Cl)c1` [TCMDC-131560], the figure is 108%. The figure for `Cc1cccc2nc(-c3ccc(-c4cccc(C(=O)NCCc5cn(C)cn5)c4)s3)[nH]c12` [TCMDC-132498] is -19.19%; for `O=C(Nc1cccc(-c2ccc(-c3nc4ccc(C(F)(F)F)cc4[nH]3)cc2)c1)Nc1ccc(Cl)c(Cl)c1` [TCMDC-133274] it is -18.31%; for `CC(=O)Nc1ccc(C(=O)Nc2ccc(-c3cccc(-c4nc5ccc(C(F)(F)F)cc5[nH]4)c3)cc2)cn1` [TCMDC-136829] it is 5.637%. As for `CCN(CC)CCN1C(=O)c2oc3ccc(F)cc3c(=O)c2C1c1cccc(Cl)c1` (stereo not drawn) [TCMDC-124911], the figure is 13.72%. As for `C=C(C)C1CC=C(CN2CCCC(n3ccc4cc(NC(=O)c5ccco5)ccc43)CC2)CC1` (stereo not drawn) [TCMDC-135090], the “% Inhibition” value is -20.08%. With `CCOC(=O)C(C)(C)Oc1ccc(C(=C2CC(C)(C)CC(C)(C)C2)c2ccc(O)cc2)cc1` [TCMDC-135525], the “% Inhibition” value is -61.64%. As for `O=C(Nc1ccc(N2CCCN(Cc3cccc(F)c3)CC2)cc1)c1ccc(F)cc1` [TCMDC-135020], the “% Inhibition” value is recorded as -31.48%. As for `Cc1cccc2nc(-c3ccc(-c4cccc(CN5CCCC(N)C5)c4)s3)[nH]c12.O=C(O)C(F)(F)F` (stereo not drawn) [TCMDC-133874], the “% Inhibition” value stood at 63.62%. The figure for `Oc1ccccc1CNCC(O)c1cc(C(F)(F)F)cc(C(F)(F)F)c1` (stereo not drawn) [TCMDC-140304] is -68.09%; for `O=C(NCCCN1CCCC1=O)c1cnc(N2CCC(Oc3ccccc3)CC2)c(Cl)c1` [TCMDC-134054] it is 50.82%. The figure for `Cc1cc(NC(=O)Nc2ccc(Cl)cc2F)c2ccccc2n1` [TCMDC-134658] is -34.71%. The figure for `C=CCn1c(Sc2ccc(C#N)c([N+](=O)[O-])c2)nnc1-c1ccc(OC)cc1` [TCMDC-135605] is 28.83%; for `COc1cc(F)c2ncc(Cl)c([C@@H](O)CN3CCC(NCc4cc5c(cn4)OCCO5)CC3)c2c1` [TCMDC-135475] it is 41.87%. Regarding `O=C(Nc1ccc(F)cc1)NC1CCN(c2ccnc3cc(Cl)ccc23)C1` (stereo not drawn) [TCMDC-133407], the “% Inhibition” value turned out to be -45.03%. The figure for `O=C(Cn1c(SCc2cccc(F)c2F)cc(=O)c2ccccc21)N(CCN1CCCCC1)Cc1ccc(-c2ccc(C(F)(F)F)cc2)cc1` [TCMDC-141466] is 112.5%; for `O=C(Nc1ccc2c(c1)CCNCC2)Nc1ccc2ccccc2c1` [TCMDC-133733] it is -8.361%; for `Cc1ccc(-c2cc3nc4c(c(NCCCn5ccnc5)n3n2)CCC4)cc1` [TCMDC-124390] it is 12.49%. As for `CC(C)c1ccc(NC(=O)NC2CCN(CCCCCNC(=O)/C=C/c3ccc(Cl)c(Cl)c3)CC2)cc1` [TCMDC-139389], the figure is -3.81%.

With `O=C(CSc1nc2ccc([N+](=O)[O-])cc2s1)Nc1ccccc1-c1ccccc1` [TCMDC-124341], the “% Inhibition” value was 43.04%. As for `COc1cc2nc(N3CCC(CNC(=O)c4ccc(NC(=O)c5ccc(Cl)cc5)cc4)CC3)nc(N)c2cc1OC` [TCMDC-138712], the figure is 79.48%; as for `CCN(CC)CCN(Cc1ccc(-c2ccc(C(F)(F)F)cc2)cc1)C(=O)Cn1c(CCc2ccccc2F)nc(=O)c2ccccc21` [TCMDC-141012], 52.86%; as for `OC(CN1CCN(Cc2ccccc2)CC1)Cn1c(-c2ccccc2)c(-c2ccccc2)c2ccccc21` (stereo not drawn) [TCMDC-124021], 9.388%. Take `Cn1cnc(-c2ccc3c(c2)CCN(CCC2CCC(NC(=O)/C=C/c4ccc(F)cc4)CC2)CC3)c1` (stereo not drawn) [TCMDC-140338]: the “% Inhibition” value was 59.86%.

Take `CCN(CC)CCN(Cc1ccc(-c2ccc(C(F)(F)F)cc2)cc1)C(=O)Cn1cc(Cc2cnn(C)c2)c(=O)nc1/C=C/c1cccc(F)c1F` [TCMDC-140964]: the “% Inhibition” value turned out to be 99.53%. Consider `O=C(NCc1cccc(F)c1)c1ccc(O)c(-c2cc(Cl)cc(Cl)c2)c1` [TCMDC-140157], for which the “% Inhibition” value is listed as -3.983%.

As to `Cc1cc(OCCCN2CCN(CCN3CCOCC3)CC2)ccc1NC(=O)COc1ccc(Cl)cc1C(=O)c1cc(Cl)cc(C#N)c1` [TCMDC-135999], the “% Inhibition” value was determined as 30.59%. As for `O=C(NCCc1ccccc1)N(Cc1cccc(-c2ccc(CNC3CCCC3)cc2)c1)C1CCN(Cc2ccccc2)CC1` [TCMDC-140618], the figure is 99.39%.

(Values after paper PMC4552634, “A New Set of Chemical Starting Points with Plasmodium falciparum Transmission-Blocking Potential for Antimalarial Drug Discovery” (PLoS ONE, 2015).)
